# Test results reported in PubChem BioAssay (NCATS).
# Inconclusive results are not listed. The source made the active and inactive calls. The call rests on the fitted dose curve; in most records, active means well fitted inhibition curve with a large enough effect; inconclusive means small, poorly fitted or top-dose-only effect; inactive means no such curve, though single readings can be large or run the other way. Where a SMILES comes first, the peptide text is derived from it. [ ]: non-standard residue; d: D form. Hyp = O=C(O)[CH]1C[CH](O)CN1; Phe(ol) = N[CH](CO)Cc1ccccc1; Iva = CC[C](C)(N)C(=O)O; Aib = CC(C)(N)C(=O)O
# Tested on: Zika virus NS2B-NS3 protease (linked construct)
# Test: Primary screen NINDS Rhodamine qHTS for Zika virus inhibitors (AID 1347160); further: nearly all actives have a fitted effect of over 55% in size
# Settings: purified NS2B-NS3 protease, Rhodamine110 substrate fluorescence; series mostly up to 57.1 µM; activity change, negative = inhibition: at the top concentration
# In short: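 Each compound, titrated, sat 15 min with 25 nM linked protease before 1.5 microM Rhodamine110 substrate went in. Fluorescence gain over the next 15 min, in pH 8.0 Tris with Tween 20, gave Hill-fitted curves.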
# On the % scale 0 is the no-effect control and ±100 the full control effect; potency means the concentration at half of the fitted maximal effect.
Structure (SMILES),"activity change, negative = inhibition",outcome,Potency
CC(F)(F)CN1CCOc2c(nn(-c3ccccc3Cl)c2-c2ccc(Cl)cc2)C1=O,-10.1% (inactive),–,–
O=C(NS(=O)(=O)c1ccc(Br)s1)c1ccc(Cl)cc1Cl,-17.3% (inactive),–,–
NS(=O)(=O)Nc1ncnc(OCCOc2ncc(Br)cn2)c1-c1ccc(Br)cc1,35% (inactive),–,–
C=CC(=O)Nc1cc(-n2c(=O)ccc3cnc4ccc(-c5ccc(NS(C)(=O)=O)cc5)cc4c32)ccc1C,–,inactive,–
COc1ccc(CN2CCN(CCCSc3cc(C(C)(C)C)c(O)c(C(C)(C)C)c3)CC2)c(OC)c1OC,51.5% [at 15.1 µM] (inactive),–,–
Cc1sc2c(c1C)C(c1ccc(Cl)cc1)=N[C@H](CC(=O)NCCCCNC(=O)COc1cccc3c1C(=O)N([C@H]1CCC(=O)NC1=O)C3=O)c1nnc(C)n1-2,-3.88% (inactive),–,–
C=C1C(=O)O[C@H]2/C=C(/C)[C@@H](OC(C)=O)C/C=C(\C)C[C@@H](OC(=O)/C(=C/C)COC(=O)/C(=C/C)CO)[C@@H]12,1.62% [at 33.1 µM] (inactive),–,–
Nc1nc(O)c(C2=C3C(=Nc4ccccc43)C(=O)NCC2)[nH]1,23.1% (inactive),–,–
C[C@@H](NC(=O)c1ccc(C#Cc2cccc(F)c2)cn1)C(C)(C)O,15.7% (inactive),–,–
O=C1c2ccc(Nc3ccc(F)cc3F)cc2CCc2ccc(OCC(O)CO)cc21 (centres undefined),11.8% (inactive),–,–
CC(C)Nc1nc(Nc2ccccc2)nc(-c2ccccc2)n1,–,inactive,–
O=C(Nc1ccc2[nH]nc(-c3ccncc3)c2c1)[C@@H]1CCN(CC(=O)N2CCN(c3ccc(-c4ncccn4)cc3)CC2)C1,–,inactive,–
C[C@H]1CC[C@@]2(OC1)O[C@H]1CC3[C@@H]4CC[C@@H]5C[C@@H](O[C@@H]6O[C@H](CO)[C@@H](O[C@@H]7O[C@H](CO[C@@H]8OC[C@@H](O)[C@H](O)[C@H]8O)[C@@H](O[C@@H]8O[C@H](CO)[C@H](O)[C@H](O)[C@H]8O)[C@H](O)[C@H]7O)[C@H](O)[C@H]6O)CC[C@]5(C)C4CC[C@]3(C)[C@H]1[C@@H]2C (some centres undefined),-15.8% [at 15.1 µM] (inactive),–,–
COC(=O)CC[C@@H](C)C1CCC2C3CCC4C[C@H](OC(C)=O)CCC4(C)C3C[C@H](O)C21C (some centres undefined),-1.84% (inactive),–,–
CC(=O)O[C@@H]1C[C@]2(C)[C@@]3(CCC4[C@@]5(C)CC[C@H](O[C@@H]6O[C@H](C(=O)O)[C@@H](O)[C@H](OC7OC(CO)C(O)C(O)[C@H]7O[C@@H]7O[C@@H](C)[C@H](O)[C@@H](O)[C@H]7O[C@@H]7OC[C@](O)(CO)[C@H]7O)[C@H]6OC6OC(CO)C(O)C(O)C6O)C(C)(C)C5CC[C@]42C)OC[C@@]12CCC(C)(C)CC23 (some centres undefined),-13.3% [at 10.7 µM] (inactive),–,–
C/C=C(\C)C(=O)OC1C=C(C)CC(OC(=O)c2ccc(O)cc2)C2C1(C)CCC2(O)C(C)C (centres undefined),–,inactive [at 33.1 µM],–
COC(=O)c1ccnc(-c2cc(C(=O)Nc3ccc(C4(N)CC4)cc3)ccn2)c1,–,inactive,–
Cc1cc2ncc(C(=O)NCC(C)(C)NCC(=O)N3CCC[C@H]3C#N)cn2n1,15.7% (inactive),–,–
CC(=O)OC1[C@H]2[C@@H](C[C@@H](C)[C@@H]3C=CC(=O)[C@@]13C)OC(=O)[C@@H]2C (some centres undefined),9.48% (inactive),–,–
C=CC(C)(O)CC[C@@H]1[C@@]2(C)CCCC(C)(C)C2CC[C@@]1(C)O (some centres undefined),23% (inactive),–,–

Structure (SMILES),"activity change, negative = inhibition",outcome,Potency
COc1c(CCC(=O)O)cccc1O[C@@H]1O[C@H](CO)[C@@H](O)[C@H](O)[C@H]1O,-26.6% [at 33.1 µM] (inactive),–,–
CC(=O)OC1C(OC(=O)c2ccccc2)C2C(C)(C)CCC(OC(C)=O)C2(C)C23CCC(C)(C2)C(=O)CC13 (centres undefined),-15% [at 33.1 µM] (inactive),–,–
CC(=O)C1(C)CCC2C3C=C(C)C4=CC(=O)CCC4(C)C3CCC21C (centres undefined),-18.3% (inactive),–,–
COc1cc(C(N)=O)nc(-c2ccccn2)c1O,–,inactive,–
CCOC(=O)c1cnn(-c2ccccc2)c1NC(=O)c1cc2nc(-c3ccco3)cc(C(F)(F)Cl)n2n1,-9.87% (inactive),–,–
COc1cc(-n2cnc3cc(-c4ccc(Cl)cc4)sc3c2=O)ccc1OCCN1CCCC1,8.15% (inactive),–,–
CC(=O)O[C@@H]1CC2C(C)(C)C(=O)C=C[C@]2(C)C2CC[C@@]3(C)[C@H](c4ccoc4)OC(=O)[C@H]4O[C@]43[C@@]21C (some centres undefined),-6.13% [at 33.1 µM] (inactive),–,–
C[C@@H](O[C@H]1OCCN(Cc2nn(P(=O)(O)O)c(=O)[nH]2)[C@H]1c1ccc(F)cc1)c1cc(C(F)(F)F)cc(C(F)(F)F)c1,-1.33% [at 33.1 µM] (inactive),–,–
Cc1cnn(-c2ccccc2)c1NC(=O)COCc1ccccc1,–,inactive,–
C/C=C(\C)C(=O)O[C@H]1C=C(CO)C(=O)[C@H](OC(C)=O)[C@H]1C(C)C,-10.4% [at 33.1 µM] (inactive),–,–
Cc1ccnn1-c1ccc(C(=O)N2CCN(S(=O)(=O)c3ccc(Cl)c(C(F)(F)F)c3)CC2)cc1,-11.8% (inactive),–,–
O=C(Nc1cccc2cccnc12)c1ccc(N2C(=O)[C@@H]3C4C=CC(C4)[C@@H]3C2=O)cc1,14.6% (inactive),–,–
Nc1nc(NC2CC2)cc(-c2cccc(Cl)c2Cl)n1,–,inactive,–
CC(=O)OC1CC(C)C2(CCC3(CC(=O)OC3O)O2)C2(C)CCCC(C)(C)C12 (centres undefined),-26.8% [at 33.1 µM] (inactive),–,–
CCC(C)(NC(=O)C(CCC(N)=O)NC(=O)C1CC(O)CN1C(=O)C(C)(C)NC(=O)C(C)(C)NC(=O)C(CC(C)C)NC(=O)CNC(=O)C(NC(=O)C(C)(C)NC(=O)C(C)(C)NC(=O)C(C)(C)NC(=O)C(Cc1ccccc1)NC(C)=O)C(C)C)C(=O)N1CC(O)CC1C(=O)NC(C)(C)C(=O)NC(CO)Cc1ccccc1 (centres undefined) (Ac-F[Aib][Aib][Aib]VGL[Aib][Aib][Hyp]Q[Iva][Hyp][Aib][Phe(ol)]; configuration not given here),–,inactive [at 10.7 µM],–
Cn1cc(-c2cnn3c(N)c(Br)c(C4CCCNC4)nc23)cn1 (centres undefined),25.2% (inactive),–,–
O=C(Nc1ncc([N+](=O)[O-])s1)c1ccccc1O,–,–,22.4 µM (active)
CO[C@H]1O[C@@H]2O[C@@]3(C)CCC4[C@H](C)CCC([C@H]1C)[C@]42OO3 (some centres undefined),13.3% (inactive),–,–
Cc1nnc(C[C@@H]2C=C(c3ccc(Cl)cc3)c3ccccc3-n3c(C)nnc32)o1,-18.1% (inactive),–,–
